The values below come from PubChem BioAssay (EPA / NIEHS).

Molecules are shown by their SMILES. The source made the active and inactive calls. How the source made its calls: active means hit-call score of the fitted dose curve at least 0.9, where 1 is the maximum; inactive means score below 0.9.

In this test the target is Paired box protein Pax-6 (Homo sapiens) (UniProt P26367). Description: ATG_Pax6_CIS: Attagene CIS-FACTORIAL HepG2 Assay for human Paired Box 6 (PAX6) (AID 2282956). To be noted: HepG2 CIS-FACTORIAL PAX6 reporter transcription, RNA readout; actives raise or lower the signal. As for the experimental part: ATG_CIS is a cell-based, multiplexed-readout assay that uses HepG2, a human liver cell line, with measurements taken at 24 hours after chemical dosing in a 24-well plate.ATG_Pax6_CIS is one of 52 assay component(s) measured or calculated from the ATG_CIS assay. It is designed to make measurements of mRNA induction, a form of inducible reporter, as detected with fluorescence intensity signals by Reverse transcription polymerase chain reaction (RT-PCR) and Capillary electrophoresis technology.Data from the assay component ATG_Pax6_CIS was analyzed into 1 assay endpoint. This assay endpoint, ATG_Pax6_CIS, was analyzed with bidirectional fitting relative to DMSO as the negative control and baseline of activity. Using a type of inducible reporter, measures of mRNA for gain or loss-of-signal activity can be used to understand the reporter gene at the transcription factor-level as they relate to the gene PAX6. Furthermore, this assay endpoint can be referred to as a primary readout, because this assay has produced multiple assay endpoints where this one serves a reporter gene function. To generalize the intended target to other relatable targets, this assay endpoint is annotated to the dna binding intended target family, where the subfamily is paired box protein.
Paired box protein Pax-6 (Homo sapiens), sequence (P26367 whole entry, looked up): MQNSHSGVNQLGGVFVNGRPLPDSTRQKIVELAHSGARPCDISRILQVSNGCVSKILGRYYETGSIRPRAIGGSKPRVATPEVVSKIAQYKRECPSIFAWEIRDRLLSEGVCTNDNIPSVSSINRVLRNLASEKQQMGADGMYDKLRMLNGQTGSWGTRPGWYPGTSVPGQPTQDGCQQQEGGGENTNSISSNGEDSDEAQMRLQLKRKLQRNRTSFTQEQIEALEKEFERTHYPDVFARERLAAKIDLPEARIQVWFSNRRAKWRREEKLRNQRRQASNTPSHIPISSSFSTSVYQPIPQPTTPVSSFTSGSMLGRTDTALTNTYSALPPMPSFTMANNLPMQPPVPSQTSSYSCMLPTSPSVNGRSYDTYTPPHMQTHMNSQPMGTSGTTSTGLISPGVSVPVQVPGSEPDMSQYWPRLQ
Human liver HepG2 cells are transiently transfected with multiple reporter transcription units (MRTUs) in 6-well plates using FuGene 6 reagent (Roche; 3 ml FuGene/1 mg DNA). The MRTU constructs are regulated by a cis-regulating element (promoter). […] A major difference between the CIS and TRANS system is that in CIS activities of endogenous TFs are measured, whereas the TRANS assay evaluates changes in activities of exogenous, chimeric NR-Gal4 proteins. […] At the end of 24 hour incubation, total RNA was isolated using TriZol reagent (Invitrogen). The isolated RNA is then reverse-transcribed using oligo(dT) primer and Mo-MLV reverse transcriptase (Invitrogen) with DNAse I (Ambion) treatment for 30 min. The one-tenth of the produced cDNA was amplified by PCR using Taq DNA polymerase (Invitrogen) and two reporter sequence-specific primers. The PCR products were fluorescently labeled by primer extension with 6-arboxyfluorescein (6-FAM) 5'-labeled reporter sequence-specific primer (2 min at 95 C, 20 s at 68 C and 10 min at 72 C) and these products were digested with 5U of HpaI (New England Biolabs) for 2h at 37 C. The fragments were purified using Qiaquick PCR columns (Qiagen), analyzed on an ABI 3130xL genetic analyzer (Applied Biosystems) with peak positions identified by using a set of X-rhodamine (ROX)-labeled MapMarker1000 molecular weight standards (BioVentures). The raw capillary electrophoresis data was processed using Attagraph software (Attagene).
`Cc1ccc([N+](=O)[O-])c(C)c1`: the call was inactive. Still for that read-out and setting: to `CC(=O)c1ccccc1N` belongs “inactive”. On the same count and under the same terms, under `CCOCOCC` stands “inactive”.

As for `O=C(Cl)C(F)(F)C(F)(F)C(F)(F)C(F)(F)C(F)(F)C(F)(F)C(F)(F)F`, the result was inactive.

Consider `N#CCCOCCC#N`, for which the molecule was classed as inactive. Take `COC(F)(C(F)F)C(F)(F)F` (stereo not given): the outcome was inactive. Still for that read-out and setting: to `CC(C)Nc1ccc(NC(C)C)c2c1C(=O)c1ccccc1C2=O` belongs “inactive”.

The AC50 is the concentration at which the activity in the assay is half-maximal. Turning to `CCN=C1C=CC(=C(c2ccc(N(CC)CC)cc2)c2ccc(N(CC)CC)cc2)c2ccccc21`, the concentration at half-maximal activity (AC50) was 1.78 µM (active).

Turning to `C[Si](Cl)(Cl)CCC(F)(F)C(F)(F)C(F)(F)C(F)(F)C(F)(F)C(F)(F)F`, the outcome was inactive.

For the molecule `OCCCCC(F)(F)C(F)(F)C(F)(F)C(F)(F)F`, the call was inactive. The same measure, in the same setting: under `CCCCCCCC/C=C\CCCCCCCC(=O)N(C)CC(=O)O` stands “inactive”.

As for `CCc1cc(Cc2cc(CC)c(N)c(CC)c2)cc(CC)c1N`, the half-maximal activity concentration (AC50) is 33.4 µM (active). On to `Brc1nc2ccccc2s1`, for which the outcome was inactive. As for `CC(C)OC=O`, the result was inactive. Turning to `C=CC(=O)OCC(F)(F)C(F)(F)C(F)(F)COC(=O)C=C`, the concentration at half-maximal activity (AC50) was 50 µM (active). As for `Cc1cnccn1`, the molecule was classed as inactive. On the same count and under the same terms, to `O=C=NCc1cccc(CN=C=O)c1` belongs “inactive”; to `CCN(CC)c1ccc(N=Nc2ccccc2)cc1`, “inactive”. Regarding `CO[Si](C)(CCC(F)(F)C(F)(F)C(F)(F)C(F)(F)C(F)(F)C(F)(F)F)OC`, the molecule was called inactive. Turning to `O=c1[nH]cccc1O`, the call was inactive. On the same count and under the same terms, to `FC(F)(F)C(F)(F)C(F)(F)CC1CO1` (stereo not given) belongs “inactive”; to `OCC(F)(F)C(F)(F)C(F)(F)C(F)(F)C(F)(F)C(F)(F)CO`, “inactive”; to `CC1=CCC2C(=O)OC(=O)C2C1` (stereo not given), “inactive”.

Regarding `CCCCCCCC/C=C\CCCCCCCC(=O)OCC(O)CO` (stereo not given), the outcome was inactive.

Turning to `CC(C)OC(=O)COc1ccc(Cl)cc1Cl`, the call was inactive.

For `CCCCCCCCCCCCCC[P+](CCCC)(CCCC)CCCC`, the half-maximal activity concentration (AC50) was 0.81 µM (active).

Take `Oc1ccc(C2(c3ccc(O)c(C4CCCCC4)c3)CCCCC2)cc1C1CCCCC1`: the AC50 is 14.4 µM (active).

For `NC(=O)C(F)(F)C(F)(F)C(F)(F)C(F)(F)C(F)(F)C(F)(F)C(F)(F)F`, the outcome was inactive. Regarding `CSc1ccc(O)cc1C`, the molecule was classed as inactive.

Regarding `COCCC(=O)OC`, the molecule was classed as inactive. Same read-out and setting: under `O=C(F)C1(F)C(F)(F)C(F)(F)C(F)(F)C(F)(F)C1(F)F` stands “inactive”; under `N#Cc1ccccc1O`, “inactive”. As to `CCC(Cc1c(I)cc(I)c(N)c1I)C(=O)O` (stereo not given), the outcome was inactive. Still for that read-out and setting: under `CC(C)(C)c1cc(CCC(=O)OCC(COC(=O)CCc2cc(C(C)(C)C)c(O)c(C(C)(C)C)c2)(COC(=O)CCc2cc(C(C)(C)C)c(O)c(C(C)(C)C)c2)COC(=O)CCc2cc(C(C)(C)C)c(O)c(C(C)(C)C)c2)cc(C(C)(C)C)c1O` stands “inactive”; under `CNS(=O)(=O)C(F)(F)C(F)(F)C(F)(F)C(F)(F)C(F)(F)C(F)(F)C(F)(F)C(F)(F)F`, “inactive”; under `NCC(F)(F)C(F)(F)C(F)(F)C(F)(F)C(F)(F)C(F)(F)C(F)(F)C(F)(F)F`, “inactive”. On the same count and under the same terms, under `CCC/C=C/CO` stands “inactive”.

Turning to `CCN(CC)c1ccc2c(c1)Oc1cc(N(CC)CC)ccc1C21OC(=O)c2ccccc21`, the result was inactive.

Consider `CCC(=O)OC(C)c1ccccc1` (stereo not given), for which the call was inactive. Still for that read-out and setting: under `C[C@]12CC[C@H]3C(=CCc4cc(O)ccc43)[C@@H]1CCC2=O` stands “inactive”.
